Results on eight compounds are retold here after PubChem BioAssay (NCATS).

A number with no mark means an inactive call. Records with an inconclusive call do not appear. Activity calls are given as the source filed them. Unless noted, calls come from the whole dose curve; as a rule, active = well fitted curve in the direction sought with a large enough effect; inconclusive = small, poorly fitted or top-dose-only effect, or another doubt; inactive = no such curve, though single readings can be large; an effect the other way counts as inactive or inconclusive. Where only a bound is given, the exact number is not on record here.

The target of experiment [1] is Lysosomal acid glucosylceramidase (Homo sapiens) (UniProt P04062). The experiment can be described thus: Glucocerebrosidase-p2 (AID 348; in the data active = potency below about 10 µM; note: potency is the fitted concentration of half-maximal effect). The note with it: purified GBA, blue fluorogenic substrate, 40 min. The method, boiled down:
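Compounds titrated from 0.6 nM upwards against 0.2 nM enzyme in pH 5.9 citric acid/KH2PO4, taurocholate, tween-20; blue fluorogenic substrate 80 uM, 40 min room temperature, stopped and read Ex 365/Em 440 for AC50.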

Experiment [2] concerns the target Cytochrome P450 1A2 (Homo sapiens) (UniProt P05177). The experiment can be described thus: p450-cyp1a2 (AID 410; calls by dose curve; note: potency is the fitted concentration of half-maximal effect). The note with it: recombinant CYP1A2, luciferin-ME demethylation, luminescence; series mostly up to 57 µM. In short, it runs like this:
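20nM CYP1A2 with 100uM Luciferin-ME (at Km) in 100mM KPO4; compound preincubated 10 min, NADPH regeneration added, 60 min at room temperature. Luciferin quantified by luminescence after detection reagent; normalized to 57 uM furafylline.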

The target of experiment [3] is Glucocorticoid receptor (Homo sapiens) (UniProt P04150). Put plainly: GR-GFP Redistribution (AID 450;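 active = compounds whose dose series gives a full or clear partial fitted curve of increased nuclear translocation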; note: potency is the fitted concentration of half-maximal effect). The note with it: U2OS GR-GFP nuclear translocation, laser cytometry, 2 h.
Sequence of Glucocorticoid receptor (Homo sapiens) (P04150 whole entry, looked up): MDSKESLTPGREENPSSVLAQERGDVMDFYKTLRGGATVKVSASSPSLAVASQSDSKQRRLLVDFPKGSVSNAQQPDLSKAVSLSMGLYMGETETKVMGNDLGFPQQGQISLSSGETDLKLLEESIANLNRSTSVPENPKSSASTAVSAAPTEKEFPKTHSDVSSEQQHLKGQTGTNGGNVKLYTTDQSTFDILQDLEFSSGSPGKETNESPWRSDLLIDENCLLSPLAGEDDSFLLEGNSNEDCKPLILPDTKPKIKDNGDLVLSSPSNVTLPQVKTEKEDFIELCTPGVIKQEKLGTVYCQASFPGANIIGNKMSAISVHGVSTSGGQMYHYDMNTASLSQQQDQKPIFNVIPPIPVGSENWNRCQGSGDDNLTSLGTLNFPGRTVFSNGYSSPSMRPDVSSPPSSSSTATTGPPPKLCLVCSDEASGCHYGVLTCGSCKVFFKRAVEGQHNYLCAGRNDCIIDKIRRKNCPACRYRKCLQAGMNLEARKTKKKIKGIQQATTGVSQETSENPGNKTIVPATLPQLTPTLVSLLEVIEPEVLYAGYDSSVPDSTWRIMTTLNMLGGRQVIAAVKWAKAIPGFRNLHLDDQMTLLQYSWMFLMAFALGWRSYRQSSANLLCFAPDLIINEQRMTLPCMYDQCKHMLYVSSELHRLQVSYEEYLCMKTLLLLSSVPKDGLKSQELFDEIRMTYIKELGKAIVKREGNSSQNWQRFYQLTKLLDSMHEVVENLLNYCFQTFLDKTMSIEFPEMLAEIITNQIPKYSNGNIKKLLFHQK
The target is the same in experiment [4]. The experiment can be described thus: GR-EFC Redistribution (AID 451; calls by dose curve; note: potency is the fitted concentration of half-maximal effect). Particulars: CHO-K1 GR-EFC translocation, beta-gal luminescence, 2 h. The method, boiled down:
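CHO-K1 cells expressing nuclear EA and GR-ED fragments of b-gal; compounds titrated up to 46 uM final, 2 h at 37 C. GR nuclear translocation read as complemented b-gal luminescence after 1 h RT detection.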

For experiment [5], the target named is 3',5'-cyclic-AMP phosphodiesterase 4B (Homo sapiens) (UniProt Q07343). The experiment can be described thus: qHTS Assay for Inhibitors of PDE-IV (AID 607; active = well fitted activation curve with a large enough effect in the main read-out, with a control signal flat, not every such curve was filed as active; note: potency is the fitted concentration of half-maximal effect). Particulars: HEK293 ACTOne CNG channel cells, membrane potential fluorescence; series mostly up to 22.9 µM. In short, it runs like this:
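The readout is membrane depolarisation from a cAMP-sensing CNG channel, detected with a potential dye at ex 535/em 590. Cells were HEK293-derived (endogenous PDE-IV) at 1000 cells/well, titrated up to 22.9 uM final.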

Experiment [6] addresses Cytochrome P450 3A4 (Homo sapiens) (UniProt P08684). The experiment can be described thus: qHTS Assay for Inhibitors and Substrates of Cytochrome P450 3A4 (AID 884). Note: nearly all actives have a fitted effect of over 50% in size. Note: potency is the fitted concentration of half-maximal effect. Particulars: recombinant CYP3A4, Luciferin-PPXE luminescence; series mostly up to 57.1 µM. The method, boiled down:
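20 nM human CYP3A4 with 25 uM Luciferin-PPXE (at KM) in 200 mM KPO4, preincubated 10 min with compound; NADPH regeneration started a 60 min RT reaction. Luciferin detected by luminescence, normalized to 57 uM ketoconazole as full inhibition.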

Experiment [7] shares this target. Put plainly: qHTS Assay for Activators of Cytochrome P450 3A4 (AID 885). Note: nearly all actives have a fitted effect of over 65% in size. Note: potency is the fitted concentration of half-maximal effect. The note with it: recombinant CYP3A4, Luciferin-PPXE luminescence, 60 min; series mostly up to 57.1 µM. The method, boiled down:
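Steps: enzyme/substrate mix dispensed; compound added, 10 min RT; NADPH regeneration solution added, 60 min RT; luciferin detection buffer stops reaction; 20 min later luminescence measured.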

Experiment [8] addresses Cytochrome P450 2C19 (Homo sapiens) (UniProt P33261). The experiment can be described thus: qHTS Assay for Inhibitors and Substrates of Cytochrome P450 2C19 (AID 899). Note: potency is the fitted concentration of half-maximal effect; nearly all actives have a fitted effect of over 60% in size. The note with it: recombinant CYP2C19, luciferin-H EGE luminescence; series mostly up to 57.1 µM. The method, boiled down: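 Signal comes from luciferase acting on luciferin released by CYP2C19-mediated hydroxylation of Luciferin-H EGE, 10uM (KM). Assay mix: 5nM enzyme, 50mM KPO4; 60 min at 37C with NADPH regeneration. Data normalized against 57uM ketoconazole.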
For orientation: In qHTS, concentration-response curves come from the screen itself.

Experiment [9] concerns the target Dual specificity protein kinase CLK4 (Homo sapiens) (UniProt Q9HAZ1). Put plainly: qHTS Assay for Inhibitors of CDC-like Kinase 4 (Kinase-Glo Assay) (AID 1770). Note: nearly all actives have a fitted effect of over 65% in size. Note: potency is the fitted concentration of half-maximal effect. The note with it: recombinant Clk4, Kinase-Glo ATP depletion luminescence; series mostly up to 66.7 µM. In short, it runs like this:
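Readout: Kinase-Glo luminescence from ATP left after a 4.5 h room-temperature reaction of 25 nM Clk4 with 100 uM RS peptide and 1 uM ATP (final). Buffer: 25 mM Tris pH 7.5, 10 mM MgCl2.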

For experiment [10] the target is unchanged. The experiment can be described thus: qHTS Assay for Inhibitors of CDC-like Kinase 4 (ADP-Glo Assay) (AID 1771). Note: nearly all actives have a fitted effect of over 70% in size. Note: potency is the fitted concentration of half-maximal effect. Particulars: recombinant CLK4, ADP-Glo luminescence; series mostly up to 80 µM. The method, boiled down: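 25 nM Clk4 with 100 uM RS repeat peptide and 1 uM ATP (final) in buffer with 2 mM MgCl2, 0.5 mM EGTA, 2.5 mM DTT, 0.01% Triton X-100; 1 h at room temperature; ADP-Glo luminescence for ADP formed.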

Experiment [11] has the same target. The experiment can be described thus: qHTS Assay for Inhibitors of CDC-like Kinase 4 (ADP-FP Assay) (AID 1795). Note: nearly all actives have a fitted effect of over 60% in size. Note: potency is the fitted concentration of half-maximal effect. The note with it: Transcreener ADP fluorescence polarization; series mostly up to 50 µM. The method, boiled down:
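FP readout: Orange Transcreener ADP2 tracer (4 nM) plus ADP antibody, read after 30 min at room temperature. Kinase step: 6.25 nM Clk4, 100 uM RS peptide, 1 uM ATP, pH 7.5, 1 h.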

Experiment [12] concerns the target Ubiquitin carboxyl-terminal hydrolase 1 (Homo sapiens) (UniProt O94782). Put plainly: Inhibitors of USP1/UAF1: Pilot qHTS (AID 504865).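 Note: rhodamine fluorescence freed from ubiquitin-rhodamine substrate followed over time; top concentration of the series differs between compounds; % is set by controls: 0 for no effect and ±100 for the full control effect; nearly all actives have a fitted effect of over 35% in size.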 Particulars: purified USP1/UAF1, Ub-rhodamine cleavage fluorescence; series mostly up to 54.9 µM. The method, boiled down: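 1nM USP1/UAF1 + cpd, 15 min RT; start w/ Ub-Rho 150nM final; kinetic FL 480/540 nm, 6 reads q60 s. Buffer 50mM HEPES pH 7.8, 0.5mM EDTA, 1mM TCEP, 0.01% Tween-20, 0.1 mg/ml BSA.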

Experiment [13] is described as follows: Primary qHTS for small molecule stabilizers of the endoplasmic reticulum resident proteome: Secreted ER Calcium Modulated Protein (SERCaMP) assay (AID 1508630). Note: % is set by controls: 0 for no effect and ±100 for the full control effect. Particulars: SH-SY5Y GLuc-SERCaMP (Gaussia luciferase released on ER calcium loss) secretion, thapsigargin, luminescence; series mostly up to 38.4 µM. The method, boiled down: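 GLuc-SERCaMP-expressing SH-SY5Y cells, pretreated 16 h with compound, are challenged with thapsigargin to empty ER calcium stores; after 4 h, coelenterazine is added directly to the medium and luminescence is imaged.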

The target of experiment [14] is Mitogen-activated protein kinase 10 (Mus musculus) (UniProt Q61831). Put plainly: JNK3 AlphaScreen Assay (AID 530; active = well fitted curve in either direction with a large enough effect, not every such curve was filed as active;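 note: kinase came from lysate of stimulated human HepG2 cells; signal reports phosphorylation of biotinylated GST-cJun 1-79 at Ser73 with 10 µM ATP; % is set by controls: 0 for no effect and ±100 for the full control effect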). The note with it: JNK3 lysate, c-Jun phosphorylation; series mostly up to 57.1 µM. The method, boiled down: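 Pre-activated (IL-1β/TNFα) JNK3 in HepG2 lysates phosphorylates biotin-GST-cJun(1-79), 10 uM ATP; anti-phospho-cJun(Ser73) AlphaScreen read at room temperature, pH 7.6 Tris buffer. Compounds pre-incubated 15 min as titrations.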
Background: In Alpha technology, singlet oxygen from a donor bead excites a nearby acceptor bead.

A short description of experiment [15]: qHTS Assay for Identification of Small Molecule Agonists for Hypoxia Response Element Signaling Pathway (AID 914; active = well fitted activation curve with a large enough effect in the signal ratio, with a control signal flat, not every such curve was filed as active; the % refers to the signal ratio; note: potency is the fitted concentration of half-maximal effect). Particulars: ME-180 HRE-bla reporter, beta-lactamase ratio, CoCl2, 17 h; activation: hits give high values. The method, boiled down:
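ME-180 cells carrying an HRE-driven beta-lactamase reporter were treated with compounds in a titration series plus an EC50 level of CoCl2 for 17 h at 37 degrees Celsius; CCF4 readout as the 460nm/530nm ratio gave AC50 values.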

Experiment [16] in a line: NFAT Signaling Pathway (AID 444; active = well fitted curve in either direction with a large enough effect, not every such curve was filed as active;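 note: carbachol stimulus at about its EC50 of 1 µM final; % is set by controls: 0 for no effect and ±100 for the full control effect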). The note with it: Jurkat NFAT-bla M1, carbachol, beta-lactamase ratio, 5 h; at 7.69 µM (top of the series) unless noted. In short, it runs like this:
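Jurkat cells with NFAT-driven β-lactamase reporter and co-expressed M1 receptor, stimulated with carbachol (final 1 uM, ~EC50), compound titration, 5 h at 37 °C. CCF4 loaded 1 h at RT; 460/530 nm ratio gave %activity and AC50.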

Experiment [17] can be described thus: Stat Signaling Pathway (AID 446; active = well fitted curve in either direction with a large enough effect, not every such curve was filed as active;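 note: ME-180 cervical cancer cells given 40 pM IL-6 alongside compound; SIE-controlled beta-lactamase reporter measured as 460/530 nm FRET emission ratio; % is set by controls: 0 for no effect and ±100 for the full control effect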). The note with it: ME-180 SIE beta-lactamase reporter, IL-6 stimulated, 5 h; at 7.69 µM (top of the series) unless noted. In short, it runs like this: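 Screening format detects activators and inhibitors alike: ME-180 SIE-bla cells stimulated at 40 pM IL-6 for 5 hrs with compound, then dual-emission beta-lactamase read at 405 nm excitation.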

Sequence of Dual specificity protein kinase CLK4 (Homo sapiens) (Q9HAZ1 whole entry, looked up): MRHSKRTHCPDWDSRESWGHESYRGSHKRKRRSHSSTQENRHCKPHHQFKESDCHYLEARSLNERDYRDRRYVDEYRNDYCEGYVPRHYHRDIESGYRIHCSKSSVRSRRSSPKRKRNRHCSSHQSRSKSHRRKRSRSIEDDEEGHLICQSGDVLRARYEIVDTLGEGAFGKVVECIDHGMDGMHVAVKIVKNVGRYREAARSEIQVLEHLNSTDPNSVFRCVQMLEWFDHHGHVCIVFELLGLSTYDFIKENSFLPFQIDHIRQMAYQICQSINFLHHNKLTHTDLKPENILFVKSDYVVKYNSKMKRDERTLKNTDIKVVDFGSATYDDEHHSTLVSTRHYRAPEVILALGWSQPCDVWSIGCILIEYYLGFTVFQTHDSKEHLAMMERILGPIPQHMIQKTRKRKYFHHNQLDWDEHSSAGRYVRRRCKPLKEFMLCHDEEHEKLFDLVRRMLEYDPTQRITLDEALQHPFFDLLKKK
Sequence of Cytochrome P450 1A2 (Homo sapiens) (P05177 whole entry, looked up): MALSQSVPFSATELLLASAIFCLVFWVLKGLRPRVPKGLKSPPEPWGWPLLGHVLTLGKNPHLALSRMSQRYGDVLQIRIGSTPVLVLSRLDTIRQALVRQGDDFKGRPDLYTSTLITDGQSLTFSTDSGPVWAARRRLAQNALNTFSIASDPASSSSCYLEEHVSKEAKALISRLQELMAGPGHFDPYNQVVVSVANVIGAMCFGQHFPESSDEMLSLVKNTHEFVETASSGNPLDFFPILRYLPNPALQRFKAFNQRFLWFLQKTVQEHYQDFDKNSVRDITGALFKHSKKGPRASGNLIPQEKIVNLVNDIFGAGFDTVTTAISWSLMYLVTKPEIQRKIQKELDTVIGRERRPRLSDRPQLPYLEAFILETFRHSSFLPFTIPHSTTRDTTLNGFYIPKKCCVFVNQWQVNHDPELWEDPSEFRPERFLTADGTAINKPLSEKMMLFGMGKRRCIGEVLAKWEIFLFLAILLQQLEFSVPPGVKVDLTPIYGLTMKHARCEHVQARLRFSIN
Sequence of Cytochrome P450 3A4 (Homo sapiens) (P08684 whole entry, looked up): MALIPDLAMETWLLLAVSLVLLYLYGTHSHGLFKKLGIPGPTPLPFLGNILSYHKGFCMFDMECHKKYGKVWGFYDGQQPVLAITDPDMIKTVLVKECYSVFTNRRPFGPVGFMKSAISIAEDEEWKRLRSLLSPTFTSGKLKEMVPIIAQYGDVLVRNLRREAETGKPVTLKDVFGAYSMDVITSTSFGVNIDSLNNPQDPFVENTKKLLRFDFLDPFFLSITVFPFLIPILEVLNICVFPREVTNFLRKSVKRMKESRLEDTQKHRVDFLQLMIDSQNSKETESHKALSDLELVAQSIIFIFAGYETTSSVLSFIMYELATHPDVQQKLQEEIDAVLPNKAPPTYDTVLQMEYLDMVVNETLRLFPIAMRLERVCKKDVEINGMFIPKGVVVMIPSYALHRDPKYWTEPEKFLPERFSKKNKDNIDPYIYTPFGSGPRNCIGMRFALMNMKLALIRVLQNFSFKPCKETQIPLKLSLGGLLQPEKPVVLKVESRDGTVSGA
Sequence of Ubiquitin carboxyl-terminal hydrolase 1 (Homo sapiens) (O94782 whole entry, looked up): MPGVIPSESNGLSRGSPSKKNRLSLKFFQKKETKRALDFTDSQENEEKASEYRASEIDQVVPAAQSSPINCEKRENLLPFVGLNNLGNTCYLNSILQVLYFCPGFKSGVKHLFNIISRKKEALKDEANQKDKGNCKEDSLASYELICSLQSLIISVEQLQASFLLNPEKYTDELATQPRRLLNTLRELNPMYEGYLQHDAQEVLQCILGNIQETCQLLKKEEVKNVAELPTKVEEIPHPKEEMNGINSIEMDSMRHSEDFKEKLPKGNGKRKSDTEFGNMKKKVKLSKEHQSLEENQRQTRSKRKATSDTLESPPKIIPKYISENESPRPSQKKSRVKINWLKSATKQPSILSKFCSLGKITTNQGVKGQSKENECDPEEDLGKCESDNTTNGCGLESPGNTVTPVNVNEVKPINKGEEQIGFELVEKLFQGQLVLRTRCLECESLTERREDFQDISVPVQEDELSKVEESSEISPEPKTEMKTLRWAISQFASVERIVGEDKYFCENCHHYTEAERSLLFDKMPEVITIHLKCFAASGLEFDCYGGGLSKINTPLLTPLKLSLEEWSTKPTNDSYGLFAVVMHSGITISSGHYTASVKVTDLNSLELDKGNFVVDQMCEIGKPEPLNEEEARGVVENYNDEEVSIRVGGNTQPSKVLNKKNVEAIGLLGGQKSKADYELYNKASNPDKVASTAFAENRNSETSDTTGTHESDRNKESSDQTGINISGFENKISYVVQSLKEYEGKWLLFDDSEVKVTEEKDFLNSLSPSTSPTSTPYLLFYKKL
Sequence of 3',5'-cyclic-AMP phosphodiesterase 4B (Homo sapiens) (Q07343 whole entry, looked up): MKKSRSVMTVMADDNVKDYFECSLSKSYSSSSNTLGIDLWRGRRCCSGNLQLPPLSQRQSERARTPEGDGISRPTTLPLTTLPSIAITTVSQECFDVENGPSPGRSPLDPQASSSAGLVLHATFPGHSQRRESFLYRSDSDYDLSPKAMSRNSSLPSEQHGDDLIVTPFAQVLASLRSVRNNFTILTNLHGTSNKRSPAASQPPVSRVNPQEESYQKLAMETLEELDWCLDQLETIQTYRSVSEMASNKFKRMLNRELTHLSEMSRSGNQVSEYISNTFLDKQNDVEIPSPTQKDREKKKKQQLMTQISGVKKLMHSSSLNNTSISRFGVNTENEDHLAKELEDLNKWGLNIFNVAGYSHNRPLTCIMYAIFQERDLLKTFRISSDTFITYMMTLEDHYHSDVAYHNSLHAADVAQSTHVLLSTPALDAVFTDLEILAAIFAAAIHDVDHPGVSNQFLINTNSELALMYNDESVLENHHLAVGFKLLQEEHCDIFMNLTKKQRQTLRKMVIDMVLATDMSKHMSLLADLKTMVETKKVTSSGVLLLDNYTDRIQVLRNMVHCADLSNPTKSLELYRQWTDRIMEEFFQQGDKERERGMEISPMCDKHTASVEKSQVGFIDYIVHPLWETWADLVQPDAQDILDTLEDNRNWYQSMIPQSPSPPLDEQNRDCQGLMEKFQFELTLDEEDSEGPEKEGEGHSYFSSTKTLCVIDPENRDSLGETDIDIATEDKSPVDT
Sequence of Lysosomal acid glucosylceramidase (Homo sapiens) (P04062 whole entry, looked up): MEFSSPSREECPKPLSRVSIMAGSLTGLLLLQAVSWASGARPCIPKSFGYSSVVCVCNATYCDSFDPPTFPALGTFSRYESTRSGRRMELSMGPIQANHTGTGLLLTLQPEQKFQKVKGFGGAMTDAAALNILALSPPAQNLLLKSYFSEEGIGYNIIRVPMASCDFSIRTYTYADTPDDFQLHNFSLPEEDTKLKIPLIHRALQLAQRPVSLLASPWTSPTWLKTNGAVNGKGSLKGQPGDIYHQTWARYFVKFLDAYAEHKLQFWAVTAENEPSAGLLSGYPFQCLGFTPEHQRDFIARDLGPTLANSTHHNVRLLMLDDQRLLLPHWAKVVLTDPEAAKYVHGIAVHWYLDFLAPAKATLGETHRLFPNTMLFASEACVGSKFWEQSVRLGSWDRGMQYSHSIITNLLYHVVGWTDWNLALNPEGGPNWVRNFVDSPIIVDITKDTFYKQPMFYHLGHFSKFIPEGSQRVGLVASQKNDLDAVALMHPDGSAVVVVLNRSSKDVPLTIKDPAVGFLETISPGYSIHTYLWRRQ
Sequence of Cytochrome P450 2C19 (Homo sapiens) (P33261 whole entry, looked up): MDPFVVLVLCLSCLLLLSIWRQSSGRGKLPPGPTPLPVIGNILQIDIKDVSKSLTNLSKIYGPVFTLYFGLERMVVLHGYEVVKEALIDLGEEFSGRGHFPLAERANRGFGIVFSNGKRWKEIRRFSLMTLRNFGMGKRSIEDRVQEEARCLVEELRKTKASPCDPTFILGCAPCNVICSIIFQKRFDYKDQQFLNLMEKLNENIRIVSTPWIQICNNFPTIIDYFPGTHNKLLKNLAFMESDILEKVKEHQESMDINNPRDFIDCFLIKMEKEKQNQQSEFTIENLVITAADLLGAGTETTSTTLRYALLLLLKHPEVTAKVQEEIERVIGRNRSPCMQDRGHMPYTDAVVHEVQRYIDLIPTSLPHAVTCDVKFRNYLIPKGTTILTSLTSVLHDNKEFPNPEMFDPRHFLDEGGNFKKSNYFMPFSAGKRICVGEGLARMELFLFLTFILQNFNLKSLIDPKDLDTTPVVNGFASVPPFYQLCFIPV

`Cc1cccc(CNc2ccnc(-c3cccc(C#N)c3)n2)c1`: the Potency in experiment [1] was more than 11.4 µM; in experiment [2] it was 0.398 µM (active); in [3], more than 46 µM; in experiment [4], more than 46 µM; in experiment [6], 1.26 µM (active); in [8], 2.51 µM (active). The Potency in [9] was 11.2 µM (active); in experiment [10], 7.94 µM (active); in experiment [11], 11.2 µM (active). In addition, the Potency entry in experiment [5], in experiment [7] and in experiment [12] was “inactive” throughout. Also, the outcome in experiment [13] was inactive.
As to `CN1CCN(c2ncc3nc(-c4ccc(Cl)cc4)c(=O)n(C)c3n2)CC1`, the Potency in [1] was more than 11.4 µM; in [3], more than 9.22 µM; in experiment [4], more than 46 µM; in [7], 12.6 µM (active); in [15] it was 3.16 µM (active). Besides, the Potency result in experiment [14], in experiment [5], in experiment [6], in experiment [9], in experiment [10] and in experiment [11] was “inactive” in each case. For the same compound, the Potency entry in experiment [12] is “inactive”. In addition, the outcome in [13] was inactive.
As for `c1cncc(CNc2ncncc2-c2ccoc2)c1`, the Potency in experiment [1] was more than 11.4 µM; in experiment [3] it was more than 46 µM; in experiment [4], more than 46 µM. Besides, the activity change, negative = inhibition in experiment [16] is 7.14%. Besides, the activity, negative = inhibition in experiment [17] was -4.52%. Moreover, the Potency result in experiment [14], in [5], in experiment [9], in experiment [10], in [11] and in experiment [12] was “inactive” throughout. Moreover, the result in experiment [13] was inactive.
In the case of `Cn1c(=O)c(-c2ccc(Cl)cc2)nc2cnc(N3CCNCC3)nc21`, the results for the Potency in [1], in experiment [3] and in [4] were more than 11.4 µM, more than 9.22 µM and more than 46 µM, respectively. Also, the activity change, negative = inhibition in experiment [16] is 204% [activator] (active). For the same compound, the Potency result in [14], in [5], in [7], in experiment [9], in [10] and in experiment [11] was “inactive” throughout. Moreover, the Potency entry in experiment [12] was “inactive”. Also, the result in experiment [13] was inactive.
In the case of `CN(C)c1ncc2nc(-c3ccc(Cl)cc3)c(=O)n(-c3ccccc3)c2n1`, the Potency in experiment [1] is more than 11.4 µM; in [2], 5.01 µM (active); in experiment [3], more than 9.22 µM; in experiment [4] it was more than 46 µM; in experiment [5], 1 µM (active); in experiment [15], 2.51 µM (active). For the same compound, the Potency result in experiment [14], in experiment [9], in experiment [10], in experiment [11] and in experiment [12] was “inactive” throughout. Also, the outcome in experiment [13] was inactive.
As to `CN(C)c1ncc2nc(-c3ccc(Cl)cc3)c(=O)n(Cc3cccs3)c2n1`, the Potency in [1] was more than 11.4 µM; in [2], 1.58 µM (active); in [3] it was more than 9.22 µM; in experiment [4], more than 46 µM; in [15] it was 0.398 µM (active). In addition, in [17], the activity, negative = inhibition was 153% [activator] (active). Further, the Potency result in experiment [14], in experiment [5], in [9], in experiment [10], in [11] and in experiment [12] was “inactive” in each case. Besides, the result in experiment [13] was inactive.
As for `CCNc1ncc2nc(-c3ccc(Cl)cc3)c(=O)n(-c3ccc(OC)cc3)c2n1`, the results for the Potency in [1], in experiment [3] and in [4] were more than 11.4 µM, more than 9.22 µM and more than 46 µM, respectively. The Potency result in experiment [5], in [9], in experiment [10], in experiment [11] and in experiment [12] was “inactive” each time. For the same compound, the result in experiment [13] was inactive.
For `COc1cccc(Cn2c(=O)c(-c3ccc(Cl)cc3)nc3cnc(N4CCOCC4)nc32)c1`, the Potency was more than 11.4 µM in experiment [1], more than 9.22 µM in [3], more than 46 µM in experiment [4] and 1.58 µM (active) in [15]. In addition, the Potency entry in [14], in experiment [5], in experiment [9], in [10], in experiment [11] and in experiment [12] was “inactive” throughout. The result in experiment [13] was inactive.
